Laboratory results: PubChem BioAssay (NCI)
Compounds without any hit were thinned out: in the full panel of roughly 83,000, 20% have a hit.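 Note: values are percent growth. 100 is the growth of untreated cells, values between 100 and 0 indicate rising inhibition; between -100 and 0 indicates cell death.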 The source made the active and inactive calls. The calls were made as follows: active = growth percent below 10; inactive = the rest.

Key:
Experiment in all cases: NCI-60 one-dose screen, 48 h (100 = growth as untreated, 0 = no growth, -100 = all killed)
Settings in all cases: 10 µM
DU-145 prostate = test system: DU-145 prostate
K-562 leukemia = test system: K-562 leukemia
MALME-3M melanoma = test system: MALME-3M melanoma
MDA-MB-231 breast = test system: MDA-MB-231 breast
RXF 393 renal = test system: RXF 393 renal
SF-268 CNS = test system: SF-268 CNS
SF-295 CNS = test system: SF-295 CNS
SF-539 CNS = test system: SF-539 CNS
UACC-257 melanoma = test system: UACC-257 melanoma
M14 melanoma = test system: M14 melanoma

Measured: growth

Oc1ccccc1-c1nnc(Cn2c(Cc3cccc4ccccc34)nc3ccccc32)o1
inactive: DU-145 prostate 106% | K-562 leukemia 98.6% | MALME-3M melanoma 87.1% | MDA-MB-231 breast 101% | RXF 393 renal 108% | SF-268 CNS 96.6% | SF-295 CNS 93.9% | SF-539 CNS 97.9% | UACC-257 melanoma 100% | M14 melanoma 96.9%

C[C@@H]1N=C(c2ccc(Br)cc2)Nc2nc3ccccn3c2C1=O
inactive: DU-145 prostate 87.7% | K-562 leukemia 24.3% | MALME-3M melanoma 51.8% | MDA-MB-231 breast 52.7% | RXF 393 renal 68.2% | SF-268 CNS 83.4% | SF-295 CNS 40.9% | SF-539 CNS 74.6% | UACC-257 melanoma 69.9% | M14 melanoma 31.8%

CCc1nn2c(-c3ccccc3)c(-c3cc(OC)c(OC)c(OC)c3)nc2s1
inactive: DU-145 prostate 102% | K-562 leukemia 92.1% | MALME-3M melanoma 62.4% | MDA-MB-231 breast 76.8% | RXF 393 renal 88.9% | SF-268 CNS 96% | SF-295 CNS 89.1% | SF-539 CNS 97.3% | UACC-257 melanoma 107% | M14 melanoma 99.1%

COc1ccc2nc(C)cc(Nc3ccc(Cl)cc3)c2c1
inactive: DU-145 prostate 102% | K-562 leukemia 97.9% | MALME-3M melanoma 114% | MDA-MB-231 breast 115% | RXF 393 renal 118% | SF-268 CNS 103% | SF-295 CNS 108% | SF-539 CNS 104% | UACC-257 melanoma 99.4% | M14 melanoma 100%

CCOC(=O)CSC(=S)SCC(=O)OCC
inactive: DU-145 prostate 107% | K-562 leukemia 95.6% | MALME-3M melanoma 98% | MDA-MB-231 breast 118% | RXF 393 renal 109% | SF-268 CNS 113% | SF-295 CNS 103% | SF-539 CNS 94.1% | UACC-257 melanoma 82.8% | M14 melanoma 97.9%

COc1ccc2oc(=O)cc(C3c4ccc([nH]4)C(c4cc(=O)oc5ccc(OC)cc45)c4ccc([nH]4)C(c4cc(=O)oc5ccc(OC)cc45)c4ccc([nH]4)C(c4cc(=O)oc5ccc(OC)cc45)c4ccc3[nH]4)c2c1 (stereo not given)
active: DU-145 prostate -19.3% | K-562 leukemia -20.5% | MALME-3M melanoma 2.83% | MDA-MB-231 breast -16.5% | RXF 393 renal -77.3% | SF-295 CNS 9.08% | SF-539 CNS -26.9% | M14 melanoma 3.08%
inactive: SF-268 CNS 20.4% | UACC-257 melanoma 33.7%

OC(CNC1CCCC1)Cn1c2ccccc2c2ccccc21 (stereo not given)
inactive: DU-145 prostate 23% | RXF 393 renal 31.2% | SF-268 CNS 44.8%
active: K-562 leukemia 3.31% | MALME-3M melanoma -70.8% | MDA-MB-231 breast -23.9% | SF-295 CNS -29.8% | SF-539 CNS -69.9% | UACC-257 melanoma -13.2% | M14 melanoma -68.1%

COc1ccc(C(=O)/C=C/c2cc(-c3ccc(OC)c(OC)c3)n[nH]2)cc1OC
active: DU-145 prostate -25.8% | K-562 leukemia 5.44% | MALME-3M melanoma -47.5% | MDA-MB-231 breast -18.7% | RXF 393 renal -79.3% | SF-268 CNS -28% | SF-539 CNS -99.3%
inactive: SF-295 CNS 18% | UACC-257 melanoma 11.7% | M14 melanoma 18.1%

CC(C)(C)c1ccc(OCCCCCCN2CCNCC2)cc1
inactive: DU-145 prostate 86.2% | MALME-3M melanoma 60.6% | MDA-MB-231 breast 36.4% | RXF 393 renal 46.2% | SF-268 CNS 78.2% | SF-295 CNS 57.7% | SF-539 CNS 68.9% | UACC-257 melanoma 93.6% | M14 melanoma 22.6%
active: K-562 leukemia 0.864%

COc1ccc(-c2ccc(-c3ccc(C(=N)N)c(F)c3)s2)cc1
active: DU-145 prostate -97.8% | K-562 leukemia -70.2% | MALME-3M melanoma -62% | MDA-MB-231 breast -89% | RXF 393 renal -80.4% | SF-268 CNS -89.8% | SF-295 CNS -87.5% | SF-539 CNS -93.7% | UACC-257 melanoma -87.1% | M14 melanoma -83.5%

COc1cccc2c1O/C(=C\c1ccc([N+](=O)[O-])s1)C2=O
inactive: DU-145 prostate 80.4% | MALME-3M melanoma 88.6% | MDA-MB-231 breast 55.4% | RXF 393 renal 25.7% | SF-268 CNS 12.5% | SF-295 CNS 97.2% | SF-539 CNS 55.7% | UACC-257 melanoma 65.2% | M14 melanoma 48.1%
active: K-562 leukemia 8.38%

COc1ccc(-c2csc(NC(=O)CO[N+](=O)[O-])n2)cc1
inactive: DU-145 prostate 106% | K-562 leukemia 96.8% | MALME-3M melanoma 102% | MDA-MB-231 breast 102% | RXF 393 renal 125% | SF-268 CNS 99.5% | SF-295 CNS 101% | SF-539 CNS 98.7% | UACC-257 melanoma 63% | M14 melanoma 102%

CCCCCCCCCCCCc1ccc(C(=O)/C=C/C(=O)O)cc1
active: K-562 leukemia -5.52%
inactive: DU-145 prostate 89.8% | MALME-3M melanoma 69.1% | MDA-MB-231 breast 29.4% | RXF 393 renal 80.8% | SF-268 CNS 100% | SF-295 CNS 80.2% | SF-539 CNS 76.5% | UACC-257 melanoma 96.1% | M14 melanoma 62.1%
